Assay outcomes deposited in PubChem by Johns Hopkins Ion Channel Center.
KCNQ2 inh: KCNQ2 (rat) channel inhibition. O88943. B-score at 10 µM. CHO-K1 KCNQ2, FluxOR thallium flux, 20 min; hits give low values. hit rate 1.1% among 310,000. AID 2156;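 active means fluorescence ratio B-score at most minus 3 library SDs, with starting brightness B-score within 2 library SDs, cut at about -5.5 in these data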
KCNQ2 enhance: KCNQ2 (rat) channel potentiation; CHO-K1 KCNQ2, FluxOR thallium flux fluorescence; hits give high values; O88943; hit rate 0.54% among 310,000; AID 2239; B-score at 10 µM;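 active means fluorescence ratio B-score at least 3 SD of library B-scores, with initial fluorescence B-score within 3 of them, cut at about 5.3 in these data; same plate scores as AID 2156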;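 further: B-score of peak minus minimum over baseline fluorescence ratio after K+ and Tl+ stimulus; positive B-score means potentiation of KCNQ2 with more thallium influx and brighter signal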
Kir21 conf inh: confirmation of mouse Kir2.1 potassium channel inhibitors; Kir2.1-expressing cells, FluxOR thallium flux fluorescence; hits give low values; AID 2032; Tl flux remaining, % of negative control (hits give low values), % at 10 µM; shares compounds with KCNQ2 enhance; hit rate 41% among 2,300;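 active means Primary-screen hit whose thallium flux fell at least 3 control SD below untreated wells in both duplicates, with normal baseline fluorescence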;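 further: 0% = blank wells without stimulus and 100% = stimulated no-compound controls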
HEK293 Tl flux: alters thallium flux in parental HEK293 cells, Kir2.1 counter-screen | shares compounds with KCNQ2 enhance | FluxOR thallium flux fluorescence; 0% = unstimulated blank wells | FluxOR signal as % of negative control (100 = no effect), % at 10 µM | hit rate 19% among 2,300 | AID 2105;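 active means dye signal at least 3 control SD above or below untreated wells in both duplicates, raw fluorescence within 3, either direction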;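 further: percent is based on the flux ratio of peak minus minimum fluorescence over baseline F0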
CHO-K1 ctr: counter-screen for KCNQ2 potentiators: effect in parental CHO-K1 cells. FluxOR thallium flux fluorescence; zero = vehicle mean+3SD, 100% = vehicle-minus-blank window. activity increase over 3SD of controls, % at 10 µM. shares compounds with KCNQ2 enhance. hit rate 43% among 1,200;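 active means signal rise of at least 3 SD above the untreated control mean, in both duplicate wells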;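 further: counter screen of KCNQ2 potentiator hits so any rise reflects channel-independent effects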
KCNQ1 pot spec: selectivity of KCNQ2 potentiators: effect on human KCNQ1; shares compounds with KCNQ2 enhance; CHO KCNQ1 stable, FluxOR thallium flux fluorescence; beyond 3SD, as % of vehicle-control signal; activation over 3SD threshold, % at 10 µM; hit rate 28% among 1,200;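 active means fluorescence ratio rise of at least 3 SD of vehicle wells above their mean, in both replicate wells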;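 further: 0% = vehicle mean plus 3 SD and 100% = vehicle minus unstimulated blank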
Target sequence (P51787 whole entry, looked up): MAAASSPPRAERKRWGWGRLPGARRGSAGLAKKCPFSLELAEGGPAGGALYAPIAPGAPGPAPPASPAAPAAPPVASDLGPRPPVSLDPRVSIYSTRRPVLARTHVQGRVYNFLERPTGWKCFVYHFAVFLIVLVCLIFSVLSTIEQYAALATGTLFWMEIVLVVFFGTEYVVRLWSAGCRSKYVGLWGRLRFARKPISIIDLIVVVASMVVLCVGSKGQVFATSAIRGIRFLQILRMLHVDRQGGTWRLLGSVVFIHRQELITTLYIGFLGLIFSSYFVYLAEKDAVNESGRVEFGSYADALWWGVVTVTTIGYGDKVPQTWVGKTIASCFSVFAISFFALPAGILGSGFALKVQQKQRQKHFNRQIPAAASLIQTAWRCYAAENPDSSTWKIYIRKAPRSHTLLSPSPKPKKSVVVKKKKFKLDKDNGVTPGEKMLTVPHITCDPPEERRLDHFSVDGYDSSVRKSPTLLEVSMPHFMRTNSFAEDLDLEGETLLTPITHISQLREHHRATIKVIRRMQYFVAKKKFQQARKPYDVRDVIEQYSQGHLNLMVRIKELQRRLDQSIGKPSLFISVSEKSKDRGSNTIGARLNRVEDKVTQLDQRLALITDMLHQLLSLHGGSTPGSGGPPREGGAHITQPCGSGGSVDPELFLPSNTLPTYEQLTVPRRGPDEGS
KCNQ2 pot conf: confirmation of rat KCNQ2 potassium channel potentiators | CHO-KCNQ2 cells, FluxOR thallium flux fluorescence | shares compounds with KCNQ2 enhance | hit rate 68% among 1,200 | AID 2287 | potentiation, less the hit threshold, % at 10 µM;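 active means fluorescence ratio rising 3 SD or more over the vehicle control mean in both replicates, plus primary screen hit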;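 further: peak minus minimum thallium fluorescence divided by baseline after K/Tl stimulus; 0% = vehicle mean plus 3 SD and 100% = vehicle minus unstimulated blank difference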
Kir21 spec: mouse Kir2.1 off-target activity of KCNQ2 potentiators; shares compounds with KCNQ2 enhance; activity over 3SD threshold, % at 10 µM; AID 2345; hit rate 2% among 1,200; HEK293 Kir2.1, FluxOR thallium flux fluorescence;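 active means fluorescence ratio rise of at least 3 SD above the vehicle-control mean, seen in both replicates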;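 further: 0% = vehicle mean plus 3 SD and 100% = vehicle minus no-stimulus blank window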
KCNQ2 W236L MoA: KCNQ2 potentiators acting on retigabine-insensitive rat KCNQ2 W236L mutant. current increase over 3SD of negative controls (%), hits give high values, % at 25 µM. CHO KCNQ2-W236L, automated patch clamp current. shares compounds with KCNQ2 enhance. hit rate 10% among 940;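 active means current increase at least 3 SD of the untreated controls above them in both duplicate recordings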
* hit, by the source's call; i = inactive; · = no result shown. Rows were chosen to be rich in hits. Some 1.6% of all compounds tested hit in one or more screens of this group.

SMILES	KCNQ2 inh	KCNQ2 enhance	Kir21 conf inh	HEK293 Tl flux	others
CC1CCC(n2c(=S)[nH]c3ccccc3c2=O)CC1 (stereo not given)	i	11*	i	i	CHO-K1 ctr=-1;KCNQ1 pot spec=83*;KCNQ2 pot conf=27*;Kir21 spec=-27;KCNQ2 W236L MoA=i
CC(C)Oc1ccccc1NC(=O)CSc1nc2ccccc2c(=O)n1C	i	1.2	58%*	i
Cc1ccccc1C(=O)NNC(=O)CCCCC(=O)NNC(=O)c1ccccc1C	i	1.2	·	·
O=C(O)CSCC(=O)NCc1cccc(C(F)(F)F)c1	i	0.01	·	·
CCCn1nc(NC(C)=O)c2cc3cccc(C)c3nc21	i	1.6	·	·
CCc1ccc(S(=O)(=O)NC(=S)NC2CCCCC2)cc1	i	8.9*	i	302%*	CHO-K1 ctr=-18;KCNQ1 pot spec=-18;KCNQ2 pot conf=52*;Kir21 spec=-28;KCNQ2 W236L MoA=i
CCOC(=O)c1ccccc1NS(=O)(=O)c1ccc(C)cc1	i	·	·	·
COC(=O)c1cn(NC(=O)CCC2CCCC2)c(=O)c2ccccc12	i	28*	i	i	CHO-K1 ctr=104*;KCNQ1 pot spec=-14;KCNQ2 pot conf=122*;Kir21 spec=-27;KCNQ2 W236L MoA=i
CCc1nc(SCC(=O)N2CCCCC2)c2c(=O)n(C)c(=O)n(C)c2n1	i	9.1*	i	i	CHO-K1 ctr=-21;KCNQ1 pot spec=-20;KCNQ2 pot conf=42*;Kir21 spec=-13;KCNQ2 W236L MoA=i
O=C1CC(N2CCC(Cc3ccccc3)CC2)C(=O)N1CCc1ccccc1 (stereo not given)	i	5.7*	i	i	CHO-K1 ctr=-6;KCNQ1 pot spec=-28;KCNQ2 pot conf=7.5*;Kir21 spec=-32;KCNQ2 W236L MoA=i
O=C(CCC(=O)N(Cc1ccco1)C(C(=O)NC1CCCC1)c1ccncc1)Nc1cccnc1 (stereo not given)	i	0.57	·	·
Cc1nc2c3ccccc3nc(NNC(=O)CCC(=O)N3CCCC(C)C3)n2n1 (stereo not given)	i	1.2	·	·
CC1CCN(C(=O)CSc2nc(C(C)C)nc3c2c(=O)n(C)c(=O)n3C)CC1	i	27*	i	i	CHO-K1 ctr=21*;KCNQ1 pot spec=-2;KCNQ2 pot conf=124*;Kir21 spec=-24;KCNQ2 W236L MoA=i
O=c1[nH]sc2ccccc12	i	6.7*	i	i	CHO-K1 ctr=8.6*;KCNQ1 pot spec=-10;KCNQ2 pot conf=-8;Kir21 spec=-45;KCNQ2 W236L MoA=i
Clc1ccc2c(c1)-c1nnc(Br)n1-c1ccccc1S2	i	1	66%*	70%*
O=C(CN1C(=O)C2C3CC(C(Br)C3Br)C2C1=O)Nc1ccc(C(=O)O)cc1 (stereo not given)	i	·	·	·
Cc1ccc(NC(=S)NC(=O)c2cncc(Br)c2)cc1Cl	i	7.2*	i	i	CHO-K1 ctr=0.8*;KCNQ1 pot spec=-8;KCNQ2 pot conf=-16;Kir21 spec=-38
Cc1cccc(CCNC(=O)c2cccc(NC3=NC4CS(=O)(=O)CC4S3)c2)c1 (stereo not given)	i	0.09	·	·
COc1cc(OC)c(OC)cc1CNc1cc(C)ccc1OC	i	·	54%*	i
COc1ccc(CC(=O)NCC2CCCN(Cc3cc(OC)cc(OC)c3)C2)cc1 (stereo not given)	i	2.2	·	·
COc1cc(CNCCO)cc(Br)c1OCc1ccccc1Cl	i	·	·	·
CC1(C)CNC(=O)c2sc(NC(=O)c3ccccc3Cl)nc2C1	i	2	·	·
CCn1c(=O)c(C(=O)NCCc2ccc(Cl)cc2)c(O)c2ccccc21	i	1.2	·	·
CC(C)Nc1nc(NC(C)C)nc(SCC(N)=O)n1	i	0.02	·	·
Cc1ccc(C(C)C)c(OCC(O)CN(C)Cc2ccccc2)c1 (stereo not given)	i	·	20%*	i
SMILES	KCNQ2 inh	KCNQ2 enhance	Kir21 conf inh	HEK293 Tl flux	others
CCOc1cc(CNC(C)(C)CO)cc(Br)c1OCc1ccc(Cl)cc1Cl	-7.7*	-7.7	22%*	i
O=C(Nc1ccc(N2CCOCC2)cc1N1CCOCC1)c1ccc([N+](=O)[O-])cc1Cl	i	·	·	·
CCOc1ccccc1NC(=O)c1nc(S(=O)(=O)Cc2cccc(C)c2)ncc1Cl	i	0.76	·	·
COc1ccc(CNCc2cccc(C)c2)cc1	i	0.68	·	·
CSCCC(NC(=O)COc1ccccc1)C(=O)OCC(=O)c1ccccc1 (stereo not given)	i	·	·	·
O=C(C1=C(O)C(=O)N(c2ccccc2)C1c1ccc([N+](=O)[O-])cc1)c1cccs1 (stereo not given)	i	0.63	·	·
CCCc1nn(C)c(C(N)=O)c1[N+](=O)[O-]	i	0.75	·	·
CCc1ccccc1NC(=S)N(CCN1CCOCC1)C1CCN(C(C)=O)CC1	i	0.65	·	·
Cc1c(CCOC(=O)c2cc([N+](=O)[O-])cc([N+](=O)[O-])c2)sc[n+]1CC(=O)c1ccccc1	i	0.27	·	·
O=C(Oc1ccc(Br)cc1C(=S)N1CCOCC1)c1ccccc1	i	·	·	·
Cc1nn(-c2cccc(C(F)(F)F)c2)c(Cl)c1/C=N/Nc1cccc(C(=O)O)c1	i	9.9*	i	i	CHO-K1 ctr=-10;KCNQ1 pot spec=30*;KCNQ2 pot conf=98*;Kir21 spec=-36;KCNQ2 W236L MoA=17%*
Cc1ccc(S(=O)(=O)CC(=O)Nc2cc(C)on2)cc1	i	1.8	·	·
CC(=O)c1ccc(OCCCC(=O)NCCc2ccc(C(F)(F)F)cc2)cc1	i	0.35	·	·
C=CCN1C(=O)c2ccc(C(=O)NCCOc3ccccc3F)cc2C1=O	i	·	·	·
Cn1c(=O)n(CC(N)=O)c(=O)c2c1nc(Br)n2Cc1ccccc1	i	0.07	·	·
COc1ccccc1OCCNC(=O)CNC(=O)c1ccc2c(c1)OCO2	i	0.26	·	·
Cc1ccc(N/C(N)=N/c2nc(C)cc(C)n2)cc1	i	0.74	·	·
CC(C)(C)c1ccc(OCCN2CCCC2)cc1	i	·	·	·
Cc1ccc(-c2csc(N3C(=N)SCC3=O)n2)cc1	i	0.11	·	·
CCOc1ccccc1NC(=O)CSc1nc2[nH]ncc2c(=O)[nH]1	i	0.82	·	·
COc1ccc(Nc2cc(C)nc(NCc3ccccc3)n2)cc1	i	·	64%*	i
O=C(CCc1ccccc1)NC(NC(=S)Nc1ccc(Cl)cc1)C(Cl)(Cl)Cl (stereo not given)	i	·	·	·
Cc1occc1C(=O)NC(C)CCc1ccccc1 (stereo not given)	i	0.55	·	·
COc1ccc(S(=O)(=O)N(C)CC(=O)NC2CCCCC2)cc1Cl	i	0.01	·	·
C/C(=N\NC(=O)c1cc(C)nc2ccc(C)cc12)c1ccncc1	i	0.24	·	·
Cn1cc(SCC(=O)N2CCCc3ccccc32)c2ccccc21	i	·	52%*	i
